The whole screen tested about 39,000 compounds, of which about 500 (1.3%) were called active. Many of the other results were omitted from the sample, so actives are more common in it than they were.
The molecules below were run on S. aureus RN4220 (assay: growth inhibition call (relative growth <= 0.2)). Details: 50 µM.

SMILES | growth inhibition call
CNCC(=O)c1ccc(O)c(O)c1 | inactive
CN[C@@H]1[C@@H](O)[C@@H](O[C@@H]2[C@H](O)[C@@H](O[C@H]3O[C@H]([C@@H](C)O)[C@@H](O)[C@H](O)[C@H]3N)[C@H](N)C[C@@H]2N)OC[C@]1(C)O | inactive
CN(C)C(=O)Oc1ccc[n+](C)c1.[Br-] | inactive
CC(=CCn1c[n+](C)c2c(N)ncnc21)CCC1(C)C(C)CCC2(C)C(C)=CCCC21.[Cl-] (configuration not stated) | active
O=C(O)C=CC(=O)O.c1ccc2nc(N3CCNCC3)ccc2c1 | inactive
O=C(O)C(Cl)Cl.[NaH] | inactive
COCCCNC(=O)C1[C@@H]2CC[C@H]1CNC2 (some centres not stated) | inactive
COc1cc2c3cc1Oc1c(OC)c(OC)cc4c1[C@@H](Cc1cccc(c1)Oc1ccc(c(O)c1)C[C@@H]3N(C)CC2)N(C)CC4 | inactive
C=C(C)[C@@H]1CCC(C)=C[C@H]1c1c(OC)cc(C)cc1OC | inactive
Oc1c(Cl)c(Cl)c(Cl)c(Cl)c1Cl | active
CCCC12CNCC(C)(CNC1)C2=O | inactive
CC(C)[C@@H]1NC[C@@H]2CCCN2C1=O | inactive
CN1C[C@H](C(=O)N[C@]2(C)O[C@@]3(O)[C@@H]4CCCN4C(=O)[C@H](Cc4ccccc4)N3C2=O)C=C2c3cccc4[nH]cc(c34)C[C@H]21 | inactive
CN(C)[C@@H]1C(=O)[C@@H](C(N)=O)C(=O)[C@@]2(O)C(=O)[C@H]3C(=O)c4c(O)ccc(Cl)c4[C@@](C)(O)[C@H]3C[C@@H]12 | active
NC(=O)[C@H]1CNC(=O)C1 | inactive
COP(=S)(OC)Oc1cc(Cl)c(Cl)cc1Cl | active
CCC1(C2OC(C3OC(O)(CO)C(C)CC3C)CC2C)CCC(C2(C)CCC3(CC(O)C(C)C(C(C)C(OC)C(C)C(=O)[O-])O3)O2)O1.[Na+] (configuration not stated) | active
CCCCOC(=O)c1ccccc1C(=O)OCCCC | inactive
[O-][n+]1ccccc1[S][Zn][S]c1cccc[n+]1[O-] | active
Cn1ncnc2c(=O)n(C)c(=O)nc1-2 | inactive
COc1ccc2c(c1)C[C@H](N)C2 | inactive
CC1=CC(=O)c2c(O)cccc2C1=O | active

SMILES | growth inhibition call
CN(C)[C@@H]1C(=O)C(C(N)=O)=C(O)[C@@]2(O)C(O)=C3C(=O)c4c(O)cccc4[C@](C)(O)[C@H]3C[C@@H]12 | active
C=CCOC(Cn1ccnc1)c1ccc(Cl)cc1Cl.O=S(=O)(O)O (configuration not stated) | active
Cc1ccc(OC(=O)N(C)C[C@H]2OCc3ccccc3-c3c(n(C)c4ccccc34)C(=O)N([C@@H](C)CO)C[C@@H]2C)cc1 | inactive
CC(=O)NN1Cc2ccccc2C1=N | inactive
CC(C)CC(CN)CC(=O)O (configuration not stated) | inactive
Cc1nc2c(=O)n(C)c(=O)nc-2n(C)n1 | inactive
CC(C)[N+](C)(CCC(C(N)=O)(c1ccccc1)c1ccccc1)C(C)C.[I-] | inactive
CC(=O)N[C@@H]1[C@H](O[C@@H]2O[C@H](C[C@@H](O)[C@H]3O[C@@H](n4ccc(=O)[nH]c4=O)[C@H](O)[C@@H]3O)[C@H](O)[C@H](O)[C@H]2NC(=O)/C=C/CCCCCCCCC(C)C)O[C@@H](CO)[C@H](O)[C@H]1O | active
Oc1cc(Cl)ccc1Oc1ccc(Cl)cc1Cl [listing 2 of 2 here] | active
O[C@H]1[C@H](O)[C@@H](O)CN2CC[C@H](O)[C@H]12 | inactive
C[CH2][Hg][S]c1ccccc1C(=O)[O-].[Na+] | active
CC=Cc1ccc2c(c1)OCO2 | inactive
COC(=O)C[C@@H]1CC[C@@H]2NC[C@H](O)COC[C@H]2O1 | inactive
CO[C@@H]1C=C[C@@H]2[C@H]1N2CCCO (some centres not stated) | inactive
CCO[C@H]1[C@H]2CC[C@@H]1NC2 | inactive
O=C1C=CC(=O)c2c(O)cccc21 | inactive
Cc1[nH]c2ccc(O)cc2c1CCN | inactive
O=[N+]([O-])c1cc([As](=O)(O)O)ccc1O | inactive
N[C@@]1(C(=O)O)CC[C@@H](C(=O)O)C1.N[C@]1(C(=O)O)CC[C@H](C(=O)O)C1 | inactive
CNc1ccc(C(=O)C[C@@H](O)CC[C@@H](C)[C@H]2OC(=O)C[C@@H](O)CC(=O)C[C@@H](O)C[C@@H](O)C[C@@H](O)C[C@@H](O)C[C@@]3(O)C[C@@H](O)[C@H](C(=O)OC)[C@@H](C[C@@H](O[C@@H]4O[C@H](C)[C@@H](O)[C@H](N)[C@@H]4O)\C=C/C=C\C=C/C=C\C=C/C=C\C=C/[C@@H]2C)O3)cc1 | inactive
C[C@@H]1CN([C@@H](C)CO)C(=O)CCCn2cc(nn2)CO[C@@H]1CN(C)C(=O)Oc1cccc2ccccc12 | inactive
CCCCC(=O)N1C[C@@H]2CCNC[C@@H]21 | inactive

SMILES | growth inhibition call
C[C@H]1O[C@H](C[N+](C)(C)C)C[C@@H]1O | inactive
c1ccc2sc(C3(N4CCCC4)CCCCC3)cc2c1 | inactive
CC(C)c1cc2c(c(O)c1O)C1(C(=O)O)CCCC(C)(C)C1CC2 (configuration not stated) | inactive
CC1OC(OC2C(O)C(O)C(O)C(O)C2O)C(N)CC1NC(=N)C(=O)O.Cl (configuration not stated) | inactive
CCCCCCCCCCCCCCCC[n+]1ccccc1.[Cl-] | inactive
C[C@H]1CN([C@@H](C)CO)C(=O)CCCn2nncc2CO[C@H]1CN(C)C(=O)Oc1ccc2ccccc2c1 | inactive
CC(=O)OC1CC(OC2C(O)CC(OC3C(O)CC(OC4CCC5(C)C(CCC6C5CC(O)C5(C)C(C7=CC(=O)OC7)CCC65O)C4)OC3C)OC2C)OC(C)C1OC1OC(CO)C(O)C(O)C1O (configuration not stated) | inactive
Cc1nc(-c2ccc(-c3ccc(C(=O)N4CCc5cc6c(cc54)C4(CCN(C)CC4)CO6)cc3)c(C)c2)no1 | active
CN1C(=O)C(O)N=C(c2ccccc2)c2cc(Cl)ccc21 (configuration not stated) | inactive
CC1=C(O)C(=O)C=C2C1=CC=C1C2(C)CCC2(C)C3CC(C)(C(=O)O)CCC3(C)CCC12C (configuration not stated) | inactive
CCCCOC(=O)C1=CC(=O)CC(C)(C)O1 | inactive
C[C@@H](CN)CC(=O)O | inactive
O.O.O.O=C([O-])C1[O][Sb]2[O]C(=O)C([O]2)C(C(=O)[O-])[O][Sb]2[O]C(=O)C1[O]2.[K+].[K+] (configuration not stated) | inactive
Clc1cc2c(cc1Cl)Oc1cc(Cl)c(Cl)cc1O2 | inactive
Oc1ccc(Cl)cc1Cc1cc(Cl)ccc1O | inactive
O=C([O-])Cc1ccccc1.[Na+] | inactive
C#CCOS(=O)OC1CCCCC1Oc1ccc(C(C)(C)C)cc1 (configuration not stated) | inactive
c1ccc2cc3c(cc2c1)-c1cccc2cccc-3c12 | inactive
C1CC2(CCN1)OCCO2 | inactive
CCCC[C@@H](C)[C@@H](OC(=O)C[C@@H](CC(=O)O)C(=O)O)[C@H](C[C@@H](C)C[C@H](O)CCCC[C@@H](O)C[C@H](O)[C@H](C)N)OC(=O)C[C@@H](CC(=O)O)C(=O)O | inactive
CN[C@@H]1[C@@H](O)[C@@H](O[C@@H]2[C@@H](O)[C@H](O[C@H]3O[C@H](CN)CC[C@H]3N)[C@@H](N)C[C@H]2N)OC[C@]1(C)O.CN[C@@H]1[C@@H](O)[C@@H](O[C@@H]2[C@@H](O)[C@H](O[C@H]3O[C@H]([C@@H](C)N)CC[C@H]3N)[C@@H](N)C[C@H]2N)OC[C@]1(C)O.CN[C@@H]1[C@@H](O)[C@@H](O[C@@H]2[C@@H](O)[C@H](O[C@H]3O[C@H]([C@@H](C)NC)CC[C@H]3N)[C@@H](N)C[C@H]2N)OC[C@]1(C)O | inactive
O=[As]O[As]=O (configuration not stated) | inactive

SMILES | growth inhibition call
O=[N+]([O-])c1ccc(N(CCO)CCO)c2c1no[n+]2[O-] | active
Cc1cc2c(C(C)C)c(O)c(O)c(C=O)c2c(O)c1-c1c(C)cc2c(C(C)C)c(O)c(O)c(C=O)c2c1O | inactive
CCCCS(=O)(=O)N1C[C@H]2CNC[C@@H]2C1 | inactive
CN(C)C(=S)SSC(=S)N(C)C | active
C[C@@]12NC(=O)CN1CCc1ccccc12 | inactive
O=[N+]([O-])C(Br)(CO)CO [listing 1 of 2 here] | active
C[C@H]1CN([C@@H](C)CO)C(=O)CCCn2nncc2CO[C@@H]1CN(C)C(=O)Oc1ccc2ccccc2c1 | inactive
COC(=O)[C@@H](N)CCCNC(N)=N[N+](=O)[O-] | inactive
COc1ccc(CN2CCNCC2)c(OC)c1OC.Cl.Cl | inactive
O=[N+]([O-])C(Br)(CO)CO [listing 2 of 2 here] | active
O=C1[O][SbH]23[O]C(=O)C([O]2)C2[O][SbH]4([O]C(=O)C([O]4)C1[O]3)[O]C2=O | inactive
C=C(C)[C@@H]1CCC(C)=C[C@H]1c1c(O)cc(CCCCC)cc1O | active
Oc1ccccc1N1CCNCC1 | inactive
CC(=O)[O][PbH2][O]C(C)=O | inactive
C=C(CCCCCCCCCCCCCCCC)OOC[C@@H](COP(=O)(ON)O[C@@H]1[C@H](O)[C@H](O)[C@@H](OP(=O)(O)ON)[C@H](OP(=O)(O)ON)[C@H]1O)OOC(=C)CC/C=C/C/C=C/C/C=C/C/C=C/CCCCC (some centres not stated) | inactive
Oc1cc(Cl)ccc1Oc1ccc(Cl)cc1Cl [listing 1 of 2 here] | inactive
C[C@@H]1CN([C@H](C)CO)C(=O)CCCn2nncc2CO[C@@H]1CN(C)C(=O)Oc1ccc2ccccc2c1 | inactive
OCCN1CC2(CCN(c3nccs3)C2)C1 | inactive
NCCO.NCCO.O[AsH]O[AsH]O (configuration not stated) | inactive
CNC1C(O)C(OC2C(N)CC(N)C(OC3OC(C(C)O)C(O)C(O)C3N)C2O)OCC1(C)O (configuration not stated) | active
O=C1[O][SbH]23[O]C(=O)[C@H]([O]2)[C@H]2[O][SbH]4([O]C(=O)[C@H]([O]4)[C@H]1[O]3)[O]C2=O | active

From the antibiotic and cytotoxicity screens of Wong et al. (2023)
